Measured values: PubChem BioAssay AID463190 (Sanford-Burnham Center for Chemical Genomics, 2010)
About 7,300 (2.2%) of roughly 330,000 compounds were called active. What follows is part of a selection rich in actives, with near analogues and random picks from the rest. Unmarked numbers belong to inactive results.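 The calls were made as follows: active = inhibition of at least 40%; inactive = the rest.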

Experiment: growth inhibitors of tim10-1 mutant yeast, primary screen, luminescence, uHTS (AID 463190);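 also: mutant grown at 25 °C; 0% = DMSO wells with yeast and 100% = wells holding no yeast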
Details: S. cerevisiae tim10-1 ts strain growth, BacTiter-Glo, 24 h; at 20 µM; stronger effect = higher value

Compound	inhibition
CCc1cccc(C)c1NS(=O)(=O)c1c(C)nc2sccn2c1=O	21.8%
CCN(CC)c1ccc(C(=O)NNC(=O)CCc2nc3ccccc3c(=O)[nH]2)cc1	10.1%
CCCN(CCC)c1c([N+](=O)[O-])c(=O)oc2ccccc12	11%
Fc1ccc(/C=N/Nc2nc(-c3cccnc3)nc3ccccc23)cc1	43.3% (active)
CC(C)(C)OC(=O)C1=C(CO)CS[C@@H]2[C@H](NC(=O)Cc3ccccc3)C(=O)N12	9.18%
O=C(COC(=O)C1CCCO1)Nc1nc(-c2ccc(F)cc2)cs1 (stereo not given)	5.58%
COc1ccccc1N(CCOc1ccccc1)S(=O)(=O)c1ccccc1	7.59%
Cc1ccc(-n2nc(C)c(/C=N/NC(=O)c3cccs3)c2Cl)cc1	-6.6%
CC(C)(C)c1ccc(C(=O)NCc2ccco2)cc1	15.4%
Cc1cccc(OCC(O)Cn2c(N3CCCCC3)nc3c2c(=O)[nH]c(=O)n3C)c1 (stereo not given)	12.9%
CS(=O)(=O)c1sc2nc(-c3ccccc3)cc(-c3ccccc3)c2c1N	49.2% (active)
COc1ccccc1N1CCN(C(=O)c2cc(=O)c3cc(C)cc(C)c3o2)CC1	45.3% (active)
Cc1ccc(CC(=O)Nc2ccc(S(=O)(=O)N3CCOCC3)cc2)cc1C	19%
O=C(C(=O)N1CCc2ccccc2C1)c1c[nH]c2ccccc12	40.7% (active)
COc1ccc(NC(=S)N2N=CCC2c2ccccc2)cc1 (stereo not given)	40.3% (active)
COc1ccc(OC)c(C(O)c2nc3ccccc3n2C)c1 (stereo not given)	12%
S=C(NCc1cccnc1)Nc1ccc(Cl)cc1Cl	15%
Cc1cccc(C2c3[nH]c4ccccc4c3CCN2C(=O)c2cc(-c3cccn3C)n[nH]2)n1 (stereo not given)	44% (active)
COc1ccc(S(=O)(=O)N2CCN(CC(=O)N3CCOCC3)CC2)cc1OC	-6.09%
Cc1ccc2nc(-c3ccc(Br)cc3)cn2c1	-3.32%
CSc1nnc(C2CCCN(CC(=O)Nc3ccccc3N3CCOCC3)C2)n1C(C)C (stereo not given)	-3.94%
O=C(Nc1ccccc1Cl)/C(Cl)=C(\Cl)S(=O)c1ccccc1 (stereo not given)	78.1% (active)
ON=C1/C(=N\O)CC2(C/C1=N/O)OCCO2	-13.1%
CC(C)Oc1ccc(CC(=O)NNC(=S)Nc2ccc(Br)cc2)cc1	17.7%

Compound	inhibition
COc1ccc(NC(=O)CCCN2C(=O)C(c3ccccc3)Oc3cccnc32)cc1 (stereo not given)	37%
Cc1nn(Cc2ccc(Cl)c(Cl)c2)c(C)c1NC(=O)c1cc(C2CC2)on1	57% (active)
Cc1ccc(C)c(-n2ccnc2SCC(N)=O)c1	1.23%
Cc1ccc(-c2cc(C(=O)N3CCc4ccccc4C3)no2)cc1	18.4%
CCOC(=O)/C=C/CN(C(=O)OC(C)(C)C)S(=O)(=O)N1CC=CC1	17.9%
O=C(CCNS(=O)(=O)c1ccccc1C(F)(F)F)Nc1ccncc1	-1.52%
COc1ccc(/C=C2\SC(=O)N(CCC(=O)NCCCn3ccnc3)C2=O)cc1	8.52%
CCn1c(SCC(=O)Nc2cc(C)c(Cl)cc2OC)nnc1-c1ccco1	14%
CC(=O)NC(CC(=O)Nc1cccc(S(=O)(=O)N2CCCC2)c1)c1ccccc1 (stereo not given)	19.9%
O=C(CN1C(=O)c2ccccc2S1(=O)=O)NC1CCCCC1	7.88%
C=CCNC(=S)NNC(=O)COc1c(Cl)cc(Cl)cc1Cl	37.3%
O=C1CSC(=S)N1c1ccc(O)cc1	-38.8%
ONC(=Nc1ccccc1)c1ccccc1Cl	18.6%
O=[N+]([O-])c1ccccc1S(=O)(=O)Nc1cccc2cccnc12	34.8%
O=C(Cn1cnc2c(OCc3ccccc3)ncnc21)NCc1nc2ccccc2[nH]1	-4.29%
O=C(/C=C(O)/C=C/c1ccc(O)cc1)/C=C/c1ccc(O)cc1	4.38%
FC(F)(F)Oc1ccc(NC(=S)NCc2ccccc2)cc1	41.8% (active)
Cc1ccc(C)c(N2CCN(C(=O)CCCCn3c(=O)[nH]c4ccccc4c3=O)CC2)c1	40.7% (active)
COc1ccc([N+](=O)[O-])cc1-c1nc2ccccc2nc1-c1ccccc1	38.3%
Oc1c(C(c2ccccn2)N2CCOCC2)ccc2cccnc12 (stereo not given)	43.7% (active)
S=c1[nH]nc(-c2ccco2)n1/N=C/c1ccc(Br)s1	22.5%
CCOC(=O)C1=C(C)N=c2s/c(=C\C(=O)OC)c(=O)n2C1c1ccc(OC)cc1 (stereo not given)	42.2% (active)
COc1ccc(NC(=O)C(CC(C)C)NC(=O)C2CCC(C)CC2)cc1 (stereo not given)	23.1%
O=C(c1cc(COc2cccc(C(F)(F)F)c2)on1)N1CCSCC1	26.2%

Compound	inhibition
CN(Cc1c(F)cccc1Cl)C(=O)CNC(=O)c1ccc2c(c1)OCO2	7.42%
Cn1c(SCc2nc3ccccc3s2)nnc1-c1ccc2c(c1)OCO2	-2.97%
Cc1cccc(NC(=O)c2ccc([N+](=O)[O-])o2)c1	58% (active)
Cc1cc(C)c(S(=O)(=O)c2ccccc2)c(OC(=O)c2c(F)cccc2Cl)n1	42.6% (active)
Cc1ccc(NC(=O)CSc2cccc3cccnc23)c(C)c1	25.4%
CN1CCC(CN)(N2CCN(c3ccccc3)CC2)CC1	16.4%
COc1ccc2oc(-c3cccc(NC(=O)CSc4ccc(Cl)cc4)c3)nc2c1	21.6%
COC(=O)c1ccccc1NC(=O)Cc1ccccc1OC	10.2%
COc1cccc(CNS(=O)(=O)c2cc3c(cc2C)n(C)c(=O)c(=O)n3C)c1	8.44%
O=C(Nc1nnc(SCc2c(Cl)cccc2Cl)s1)c1cccc([N+](=O)[O-])c1	-2.85%
CS(=O)(=O)N(Cc1ccccc1)c1ccc(C(=O)NN=C2CCCCCC2)cc1	17.2%
CCN(CC)c1ccc(C2C3CCCCC3(O)CCN2CC(=O)Nc2ccccc2)cc1 (stereo not given)	-17.2%
O=C(NCCCN1CCOCC1)c1ccc(N2CCCC2)c([N+](=O)[O-])c1	-9.34%
O=C(Cc1ccccc1)Nc1c(C(=O)N2CCCCCC2)cnn1-c1ccccc1	29.5%
O=C(COc1cccc(F)c1)Oc1ccc(C(=O)c2ccccc2)cc1	-0.003%
O=C(O)C1CCCN1S(=O)(=O)c1ccc(Br)cc1 (stereo not given)	-5.99%
O=C(CCCN1C(=O)CCC1=O)Nc1ccc(Cl)c(C(F)(F)F)c1	-0.021%
Cn1nnnc1SCC(=O)NNC(=O)c1ccc(Br)cc1	0.63%
COC(=O)c1c(C)[nH]c(C(=O)/C=C/c2ccc(Cl)cc2)c1C	5.77%
Cc1nc(Cl)c2oc3ccccc3c2n1	0.846%
O=C(CSC(=S)N1CCOCC1)c1ccccc1	5.05%
N/C(=N\OC(=O)/C=C/c1ccccc1)c1ccc(Br)cc1	25.9%
Cc1ccc(S(=O)(=O)N2CCC(C(=O)NCCC3=CCCCC3)CC2)cc1C	-3%
O=C(c1cccc(C(=O)N2CCN(c3ccc(F)cc3)CC2)c1)N1CCN(c2ccc(F)cc2)CC1	40.1% (active)

Compound	inhibition
CC1=C(/C=C/C(C)=C/C=C/C(C)=C/C=C/C=C(C)/C=C/C=C(C)/C=C/C2=C(C)CCCC2(C)C)C(C)(C)CCC1	10.6%
CC(=NCc1ccco1)C1=C(O)c2ccccc2C1=O	34.3%
Clc1ccc(C2CC(c3cccs3)n3ncnc3N2)cc1Cl (stereo not given)	44.6% (active)
CCOC(=O)N/N=C/c1cccnc1	5.36%
N/C(=N\OC(=O)Nc1ccc(Cl)c(Cl)c1)c1ncc(C(F)(F)F)cc1Cl	49.2% (active)
CCn1c(CNc2ccc(OC)cc2)nnc1SCC(=O)c1ccc(OC)cc1	25.4%
O=C(COC(=O)c1ccc(S(=O)(=O)N2CCc3ccccc3C2)cc1)NC(=O)NCc1ccco1	0.504%
O=C(Nc1ccccc1)/C(=C\c1ccco1)NC(=O)c1ccco1	23.3%
CCOC(=O)c1ccc(N=C2SC(C(=O)NC)CC(=O)N2CCc2ccccc2)cc1 (stereo not given)	8.86%
CCNC(=S)Nc1ccc(OC(F)(F)F)cc1	14.5%
COc1ccc(-n2c(SCC(=O)OC(C)C)nnc2-c2ccccn2)cc1	34.2%
COc1ccc(C(=O)N2CCC(C(=O)Nc3cccc(C)c3)CC2)cc1OC	-7.58%
COC(=O)NC1(C(F)(F)F)NC(=O)N(C2CCCCC2)C1=O (stereo not given)	-0.477%
Cc1cccc(C(=O)NCC(=O)OCC(=O)N2CC3(C)CC2CC(C)(C)C3)c1 (stereo not given)	15.2%
CCn1cc(CNC(=O)c2cc([N+](=O)[O-])c(C)c([N+](=O)[O-])c2)cn1	14.3%
Cc1ccccc1NCC(=O)N/N=C\c1ccc([N+](=O)[O-])s1	53.3% (active)
COc1ccc(/C(N)=N/OC(=O)Cc2ccccc2)cc1	46.5% (active)
O=C(NCc1ccco1)C1(c2ccc(Cl)cc2)CCCC1	29.4%
CC(=O)c1cccc(NC(=O)C2COc3ccccc3O2)c1 (stereo not given)	6.4%
Fc1ccccc1OCCSc1nc2ccccc2o1	27.5%
COc1cc(SC)ccc1C(=O)NNC(=O)C1COc2ccccc2O1 (stereo not given)	5.41%
N/C(=N\OC(=O)N1c2ccccc2Sc2ccccc21)c1ccc(Br)cc1	8.49%
CCc1nc2ccc(C(=O)N3CCN(c4cccc(Cl)c4)CC3)cc2nc1CC	52.2% (active)
